Data reported in PubChem BioAssay (Tox21).
Active and inactive are the calls of the source. Calls follow the shape of the dose curve; as a rule, active = well fitted inhibition curve with a large enough effect in the repeat runs (not every such curve was filed as active); inconclusive = weak or mixed curves; inactive = flat fitted curve, though single readings scatter.

The compounds below were run against Thyrotropin-releasing hormone receptor (Homo sapiens) (UniProt P34981) (assay: qHTS assay to identify small molecule antagonists of the thyrotropin-releasing hormone receptor (TRHR) signaling pathway (AID 1346877)). Settings: TRHR-HEK293, TRH-induced calcium fluorescence, antagonist mode; series mostly up to 51.3 µM.
In short: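 Intracellular calcium fluorescence, read kinetically every second over 3 min, reports TRH-evoked signalling in HEK293 cells carrying TRHR. Test compounds were added 5 min ahead of a 1 nM TRH challenge.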

Sequence of Thyrotropin-releasing hormone receptor (Homo sapiens) (P34981 whole entry, looked up): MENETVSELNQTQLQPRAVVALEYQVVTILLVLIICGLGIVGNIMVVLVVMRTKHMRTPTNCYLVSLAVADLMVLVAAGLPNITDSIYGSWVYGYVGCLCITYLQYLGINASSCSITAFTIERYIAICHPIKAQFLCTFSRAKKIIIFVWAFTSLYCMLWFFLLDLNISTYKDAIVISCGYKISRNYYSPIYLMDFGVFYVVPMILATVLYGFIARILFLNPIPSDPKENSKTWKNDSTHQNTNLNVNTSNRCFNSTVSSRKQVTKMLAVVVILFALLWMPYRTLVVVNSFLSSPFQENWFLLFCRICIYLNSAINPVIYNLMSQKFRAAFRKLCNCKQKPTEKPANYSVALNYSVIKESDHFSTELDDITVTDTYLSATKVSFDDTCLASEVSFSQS

Structure (SMILES)	outcome
c1ccc2c(c1)ccc1c3ccccc3ccc21	inactive
NCCS	inactive
COCCOCCOCCOCCOCCO	inactive
O=C1CC(c2ccc(Cl)cc2)CC(=O)N1	inactive
O=C1CCCC(=O)O1	inactive
CC(=O)Nc1ccc(S(=O)(=O)Cl)cc1	inactive
CCCCN	inactive
